Source: PubChem BioAssay (National Center for Advancing Translational Sciences (NCATS))
A selection: hits, their analogues and other compounds. The true share with any hit is near 6.9%.
Giardia kill – Small Molecules that selectively kill Giardia lamblia: qHTS | AID 540267, 2011 | Giardia lamblia trophozoite viability | actives 0.15% (n = 340,000) | activity change, % at 7.66 µM, hits read low; in the data active = activity change below about -80%; inconclusive = between about -30% and that limit;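 note: parasites exposed to compound for two days anaerobically before the ATP read; % is set by controls: 0 for no effect and ±100 for the full control effect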
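Each well holds 100 Giardia trophozoites and compound. After two days (48 hrs) at 37 deg C in anaerobic conditions, ATP is quantified by luminescence.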
IL-1B inflam inh – qHTS for Inhibitors of Inflammasome Signaling: IL-1-beta AlphaLISA Primary Screen; THP-1 LPS/ATP IL-1B secretion, AlphaLISA, 16 h; stronger effect = lower value; activity change, % at 57.5 µM; AID 743279, 2014; actives 4.7% (n = 360,000); in the data active = activity change below about -50%; inconclusive = mostly about -30% to -49%; note: % is set by controls: 0 for no effect and ±100 for the full control effect
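Secreted IL-1B measured by AlphaLISA bead assay after 16 h compound exposure of THP-1 cells; compounds (final up to 57.5 uM) added 1 h before LPS (250 ng/mL) and ATP (1.25 mM) stimulation; lower signal means less secretion.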
SW480 rereplic – A quantitative high throughput screen for small molecules that induce DNA re-replication in SW480 colon adenocarcinoma cells. SW480 DNA re-replication, Hoechst DNA content imaging, 48 h. Potency, µM (highest dose often 46.1 µM), for inactives: at the highest dose re-replication activation, most hits filed as activators. actives 1.8% (n = 340,000). AID 624297, 2012; note: potency is the fitted concentration of half-maximal effect; % of control where 0% means no effect; nearly all actives have a fitted effect of over 55% in size
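First, 250 cells per well were seeded. Next, compound or vehicle (23 nL) was pinned in, plates sat 48 hr at 37 C. Finally Hoechst was added for 40 min before fluorescence scanning.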
Vif-APOBEC3F blk – qHTS for Inhibitors of Vif-A3F Interactions: qHTS; Potency, µM (titrated, usually from 46.1 µM), for the others: at the top dose activity, negative = active; AID 602313, 2012; HeLa A3F-eYFP + Vif (tagged APOBEC3F with the HIV-1 protein that degrades it), YFP fluorescence increase; actives 0.2% (n = 390,000); note: potency is the fitted concentration of half-maximal effect; % of control where 0% means no effect; nearly all actives have a fitted effect of over 65% in size
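Fluorescence increase (Ex 488/Em 500-530) after overnight compound treatment at 37 deg C flags inhibition of Vif-driven A3F-eYFP loss in stable HeLa A3F-eYFP/Vif cells seeded overnight beforehand.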
Vif-APOBEC3G blk – qHTS for Inhibitors of Vif-A3G Interactions: qHTS; HeLa A3G-eYFP + Vif (tagged APOBEC3G with the HIV-1 protein that degrades it), YFP fluorescence, overnight; Potency, µM (series often up to 46.1 µM), for inactives: at the top dose activity, negative = active, actives largely listed as inhibitors; actives 0.076% (n = 410,000); note: potency is the fitted concentration of half-maximal effect; % is set by controls: 0 for no effect and ±100 for the full control effect; nearly all actives have a fitted effect of over 60% in size
Target sequence (Q9HC16 whole entry, looked up): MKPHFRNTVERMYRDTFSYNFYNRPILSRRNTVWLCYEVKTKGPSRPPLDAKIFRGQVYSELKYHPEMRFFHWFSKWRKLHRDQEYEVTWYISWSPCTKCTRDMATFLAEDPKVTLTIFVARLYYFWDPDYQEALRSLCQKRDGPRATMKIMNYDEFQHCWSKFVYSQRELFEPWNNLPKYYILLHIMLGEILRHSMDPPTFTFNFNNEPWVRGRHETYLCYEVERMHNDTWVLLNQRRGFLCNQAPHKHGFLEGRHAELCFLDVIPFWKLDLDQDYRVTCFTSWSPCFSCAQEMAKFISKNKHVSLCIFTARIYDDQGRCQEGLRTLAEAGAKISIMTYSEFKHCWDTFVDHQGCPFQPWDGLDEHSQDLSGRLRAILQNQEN
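HeLa cells stably expressing Vif and C-terminally eYFP-tagged A3G, seeded overnight at 37 deg C, then exposed to compound by pintool overnight at 37 deg C. Rise in yellow fluorescence (Ex 488/Em 500-530, Acumen) marks blocked Vif-driven A3G degradation.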
MCF10A rerep – A quantitative high throughput screen for small molecules that induce DNA re-replication in MCF 10a normal breast cells; actives 2.9% (n = 350,000); AID 624296, 2012; MCF 10A DNA re-replication, Hoechst nuclear intensity, 48 h; Potency, µM (top dose mostly 46.1 µM), for the others: at the highest dose activity, positive = re-replication, hits mostly activators; note: potency is the fitted concentration of half-maximal effect; % of control where 0% means no effect; nearly all actives have a fitted effect of over 50% in size
Starred values were filed as active, the others as inactive; [ ] = remark or other dose. Unless noted, calls come from the whole dose curve; as a rule, active = well fitted curve in the direction sought with a large enough effect; inconclusive = small, poorly fitted or top-dose-only effect, or another doubt; inactive = no such curve, though single readings can be large; an effect the other way counts as inactive or inconclusive.

Results for CCOC(=O)c1ccc(-n2c(CCC(=O)O)ccc2-c2ccccc2)cc1O ?
Vif-APOBEC3F blk: 2.6%; Vif-APOBEC3G blk: -5.4%

Results for O=C(CC(SCCO)c1ccc2c(c1)OCO2)c1cccs1 (stereo not given) ?
Giardia kill: -3.9; IL-1B inflam inh: -75.0*; SW480 rereplic: -3.2%; Vif-APOBEC3F blk: -0.7%; Vif-APOBEC3G blk: -21.2%; MCF10A rerep: -3.5%

How did O=C(C=Cc1ccc2c(c1)OCO2)C=Cc1ccc2c(c1)OCO2 do in these assays?
IL-1B inflam inh: -18.5; Vif-APOBEC3F blk: inconclusive; Vif-APOBEC3G blk: 0.0%

What do the screens show for `CCCc1cc(=O)n2[nH]c(C)c(-c3ccccc3)c2n1`?
Giardia kill: 26.9; IL-1B inflam inh: 9.1; SW480 rereplic: -3.8%; Vif-APOBEC3G blk: -6.2%; MCF10A rerep: inconclusive

How did N=c1c(C(=O)NCc2ccccc2)cc2c(=O)n3ccccc3nc2n1CCCN1CCOCC1 do in these assays?
Giardia kill: 4.4; IL-1B inflam inh: 1.9; SW480 rereplic: 9.2µM*; Vif-APOBEC3F blk: 5.3%; Vif-APOBEC3G blk: 2.8%; MCF10A rerep: 3.66µM*

What do the screens show for `CCOC(=O)CSc1cc(CS(=O)(=O)c2ccccc2)nc(-c2ccccc2)n1`?
Giardia kill: 2.1; IL-1B inflam inh: 32.8; SW480 rereplic: 4.4%; Vif-APOBEC3F blk: 0.8%; Vif-APOBEC3G blk: 0.0%; MCF10A rerep: -2.1%

What do the screens show for `O=C(COC(=O)c1ccc(NS(=O)(=O)c2cccs2)cc1)NCc1ccco1`?
Giardia kill: 40.8; IL-1B inflam inh: 7.6; SW480 rereplic: inconclusive; Vif-APOBEC3F blk: 1.5%; Vif-APOBEC3G blk: inconclusive; MCF10A rerep: 9.2µM*

Results for Cc1nnc(NC(=O)c2nc(S(=O)(=O)Cc3ccccc3C)ncc2Cl)s1 ?
Giardia kill: 10.4; IL-1B inflam inh: -94.0*; SW480 rereplic: inconclusive; Vif-APOBEC3F blk: 1.1%; Vif-APOBEC3G blk: inconclusive; MCF10A rerep: 2.59µM*

What do the screens show for `CCN(C(=O)Cn1nc(Cc2ccncc2)c2ccccc2c1=O)c1cccc(C(F)(F)F)c1`?
Vif-APOBEC3F blk: 2.2%; Vif-APOBEC3G blk: -5.3%

What do the screens show for `COc1ccc(C2c3c(n(C)c4ccccc34)C(=O)N2CC(=O)Nc2ccccc2Cl)cc1` (stereo not given)?
Vif-APOBEC3F blk: -6.0%; Vif-APOBEC3G blk: 3.8%

Results for Cc1ccc(Nc2nc3ccccc3c3nnc(C)n23)cc1Cl ?
Vif-APOBEC3F blk: 7.6%; Vif-APOBEC3G blk: -1.4%

How did COc1ccc(C2CC(=O)C3=C(C2)NC(C)=C(C#N)C3c2ccc(N(C)C)cc2)cc1 (stereo not given) do in these assays?
Giardia kill: -16.3; IL-1B inflam inh: -65.6*; SW480 rereplic: -0.4%; Vif-APOBEC3F blk: -9.3%; Vif-APOBEC3G blk: -5.7%; MCF10A rerep: inconclusive

How did COc1ccc(/C=N\NC(=O)c2ccccc2)cc1COc1ccc(F)cc1 do in these assays?
Giardia kill: 6.5; IL-1B inflam inh: 0.2; SW480 rereplic: inconclusive; Vif-APOBEC3F blk: 0.8%; Vif-APOBEC3G blk: inconclusive; MCF10A rerep: 24.6%

What do the screens show for `O=C(/C=C/c1ccc(Br)cc1)c1ccc(NC2=NCCCS2)cc1`?
Giardia kill: -17.5; IL-1B inflam inh: -65.0*; SW480 rereplic: 4.61µM*; Vif-APOBEC3F blk: -2.7%; Vif-APOBEC3G blk: inconclusive; MCF10A rerep: 5.17µM*

What do the screens show for `CCn1ccc(C(=O)NC2CCCC2)n1`?
Giardia kill: 21.3; IL-1B inflam inh: 8.3; SW480 rereplic: 1.9%; Vif-APOBEC3F blk: 1.6%; Vif-APOBEC3G blk: -5.2%; MCF10A rerep: 1.6%

How did CCOc1ccc(-c2cc(C(=O)O)c3ccccc3n2)cc1 do in these assays?
Giardia kill: -82.6*; IL-1B inflam inh: 21.0; SW480 rereplic: 2.6%; Vif-APOBEC3F blk: 0.6%; Vif-APOBEC3G blk: -15.3%; MCF10A rerep: 15.0%

What do the screens show for `COc1ccc(-c2nc(N3CCCCCC3)sc2C(=O)c2ccccc2)cc1`?
Giardia kill: 0.6; IL-1B inflam inh: -6.1; SW480 rereplic: 5.6%; Vif-APOBEC3F blk: -1.9%; Vif-APOBEC3G blk: -1.7%; MCF10A rerep: 14.6µM*

What do the screens show for `Cc1ccc(-c2c[n+](CC(=O)Nc3c(C)cccc3C)c3n2CCC3)cc1`?
Giardia kill: 18.1; IL-1B inflam inh: -63.6*; SW480 rereplic: -5.1%; Vif-APOBEC3F blk: 4.4%; Vif-APOBEC3G blk: 2.7%; MCF10A rerep: 1.2%

How did CC(C)CC(NC(=O)C1CCCN1C(=O)OC(C)(C)C)C(=O)NCC(N)=O (stereo not given) do in these assays?
Giardia kill: -9.2; IL-1B inflam inh: 5.8; SW480 rereplic: -2.5%; Vif-APOBEC3F blk: -5.1%; Vif-APOBEC3G blk: 1.4%; MCF10A rerep: -1.9%

How did CC(=O)Nc1ccc(S(=O)(=O)N(CCCN2CCOCC2)Cc2cccs2)cc1 do in these assays?
Giardia kill: -7.7; IL-1B inflam inh: 1.4; SW480 rereplic: 7.2%; Vif-APOBEC3F blk: -1.6%; Vif-APOBEC3G blk: -0.4%; MCF10A rerep: 1.16µM*

How did Cc1ccc(CCNS(=O)(=O)c2cc(-c3cc(C)no3)ccc2C)cc1 do in these assays?
Vif-APOBEC3F blk: -1.2%; Vif-APOBEC3G blk: 1.5%

What do the screens show for `COc1ccc(NC(=O)c2cc3ccccc3o2)cc1`?
Giardia kill: -6.4; IL-1B inflam inh: -2.4; SW480 rereplic: -1.2%[9.22 µM]; Vif-APOBEC3F blk: -0.2%; Vif-APOBEC3G blk: -0.5%; MCF10A rerep: 0.4%

What do the screens show for `CS(=O)(=O)N1CCc2cc(-c3csc(NCC4CCCO4)n3)ccc21` (stereo not given)?
Giardia kill: -6.1; IL-1B inflam inh: -68.0*; SW480 rereplic: 23.8%; Vif-APOBEC3F blk: -2.3%; Vif-APOBEC3G blk: -1.1%; MCF10A rerep: 25.3%

Results for CC1=C(C(=O)NCc2ccccc2F)C2(CCCCC2)OC1=O ?
Vif-APOBEC3F blk: -6.8%; Vif-APOBEC3G blk: -0.4%

How did C=CCNc1nc(N)c(C(=C(C#N)C#N)c2ccc(Br)cc2)s1 do in these assays?
Giardia kill: -6.2; IL-1B inflam inh: -29.0; SW480 rereplic: 20.6µM*; Vif-APOBEC3F blk: -2.0%; Vif-APOBEC3G blk: -25.0%; MCF10A rerep: inconclusive

How did COc1ccccc1N1CCN(c2ccc(=O)n(CC(=O)O)n2)CC1 do in these assays?
Vif-APOBEC3F blk: -5.3%; Vif-APOBEC3G blk: -1.1%
